Hit rate of the full screen: of about 5,500 compounds, about 2,000 (36%) were called active. Another 18% or so got no clear call; they are omitted. No stated cut-off is given here; in the data, active means normalized growth mostly below about 0.91 (no sharp cut-off); inconclusive means no clear call, values can overlap the other calls; inactive means mostly above about 0.92. Some of the results follow.
Assay: chemical genetic growth profiling, strain panel (AID 1159580);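 further: tested at 20 µM; growth read once vehicle control cultures reached saturation at 30 °C; 1 = growth at the plate median or of vehicle wells; lower values mean less growth of the strain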
Conditions: growth OD

Measured: normalized growth

O=c1[nH]c(=O)n(C2C[C@@H](O)[C@@H](CO)O2)cc1F (stereo partly drawn)
inactive: S. cerevisiae deletion strains, locus YJR066W, strain TOR1, hits give low values 0.932 | S. cerevisiae deletion strains, locus YKL009W, strain mrt4, hits give low values 1.04 | S. cerevisiae deletion strains, locus YKL068W, hits give low values 1 | S. cerevisiae deletion strains, locus YKL085W, strain MDH1 (second series), hits give low values 0.996 | S. cerevisiae deletion strains, locus YKL085W, strain MDH1, hits give low values 0.996 | S. cerevisiae deletion strains, locus YKL160W, strain elf1, hits give low values 1 | S. cerevisiae deletion strains, locus YKR001C, strain vps1, hits give low values 1.01 | S. cerevisiae deletion strains, locus YKR026C, strain gcn3, hits give low values 0.978 | S. cerevisiae deletion strains, locus YKR091W, strain srl3, hits give low values 0.995 | S. cerevisiae deletion strains, locus YLL001W, strain dnm1, hits give low values 0.992 | S. cerevisiae deletion strains, locus YLL026W, hits give low values 0.985 | S. cerevisiae deletion strains, locus YLL041C, strain sdh2, hits give low values 0.984 | S. cerevisiae deletion strains, locus YLR027C, strain aat2, hits give low values 0.994 | S. cerevisiae deletion strains, locus YLR039C, strain RIC1, hits give low values 1.04 | S. cerevisiae deletion strains, locus YLR058C, strain SHM2, hits give low values 1.02 | S. cerevisiae deletion strains, locus YLR102C, strain apc9, hits give low values 1.01 | S. cerevisiae deletion strains, locus YLR113W, strain HOG1, hits give low values 0.986 | S. cerevisiae deletion strains, locus YLR221C, strain rsa3, hits give low values 1.01 | S. cerevisiae deletion strains, locus YLR258W, strain gsy2, hits give low values 1.01 | S. cerevisiae deletion strains, locus YLR262C, strain YPT6 (second series), hits give low values 1.02 | S. cerevisiae deletion strains, locus YLR262C, strain YPT6, hits give low values 1.04 | S. cerevisiae deletion strains, locus YLR268W, strain sec22, hits give low values 1.03 | S. cerevisiae deletion strains, locus YLR320W, strain mms22, hits give low values 1.01 | S. cerevisiae deletion strains, locus YLR330W, strain CHS5, hits give low values 1.01 | S. cerevisiae deletion strains, locus YLR342W, strain FKS1 (second series), hits give low values 1.02 | S. cerevisiae deletion strains, locus YLR342W, strain FKS1, hits give low values 1.01 | S. cerevisiae deletion strains, locus YLR357W, strain rsc2, hits give low values 0.974 | S. cerevisiae deletion strains, locus YLR370C, strain arc18, hits give low values 1 | S. cerevisiae deletion strains, locus YLR371W, strain rom2, hits give low values 1.02 | S. cerevisiae deletion strains, locus YLR384C, strain iki3, hits give low values 0.982 | S. cerevisiae deletion strains, locus YLR418C, strain cdc73, hits give low values 1.02 | S. cerevisiae deletion strains, locus YML016C, strain PPZ1, hits give low values 1.01 | S. cerevisiae deletion strains, locus YML032C, strain rad52, hits give low values 1 | S. cerevisiae deletion strains, locus YML120C, strain ndi1, hits give low values 0.984 | S. cerevisiae deletion strains, locus YML124C, strain tub3, hits give low values 1.01 | S. cerevisiae deletion strains, locus YMR058W, strain fet3, hits give low values 0.986 | S. cerevisiae deletion strains, locus YMR078C, strain ctf18, hits give low values 1.01 | S. cerevisiae deletion strains, locus YMR125W, strain sto1, hits give low values 0.985 | S. cerevisiae deletion strains, locus YMR129W, hits give low values 0.999 | S. cerevisiae deletion strains, locus YMR205C, strain PFK2, hits give low values 1.01 | S. cerevisiae deletion strains, locus YMR223W, strain ubp8, hits give low values 1 | S. cerevisiae deletion strains, locus YMR231W, strain pep5, hits give low values 1.01 | S. cerevisiae deletion strains, locus YMR263W, strain SAP30, hits give low values 1.05 | S. cerevisiae deletion strains, locus YMR307W, strain GAS1, hits give low values 1.05 | S. cerevisiae deletion strains, locus YNL067W, strain RPL9B, hits give low values 1.06 | S. cerevisiae deletion strains, locus YNL071W, strain lat1, hits give low values 0.993 | S. cerevisiae deletion strains, locus YNL153C, strain GIM3, hits give low values 1.04 | S. cerevisiae deletion strains, locus YNL183C, strain NPR1, hits give low values 0.93 | S. cerevisiae deletion strains, locus YNL209W, strain ssb2, hits give low values 0.987 | S. cerevisiae deletion strains, locus YNL233W, strain BNI4, hits give low values 1.05 | S. cerevisiae deletion strains, locus YNL248C, strain rpa49, hits give low values 0.973 | S. cerevisiae deletion strains, locus YNL250W, strain rad50, hits give low values 1 | S. cerevisiae deletion strains, locus YNL271C, strain bni1, hits give low values 1.01 | S. cerevisiae deletion strains, locus YNL298W, strain CLA4, hits give low values 0.996 | S. cerevisiae deletion strains, locus YNL307C, strain MCK1, hits give low values 1.02 | S. cerevisiae deletion strains, locus YNL322C, strain KRE1 (second series), hits give low values 0.999 | S. cerevisiae deletion strains, locus YNL322C, strain KRE1, hits give low values 1 | S. cerevisiae deletion strains, locus YNR049C, strain mso1, hits give low values 0.982 | S. cerevisiae deletion strains, locus YNR052C, strain pop2, hits give low values 1.01 | S. cerevisiae deletion strains, locus YOL012C, strain htz1 1.63 | S. cerevisiae deletion strains, locus YOL147C, strain pex11, hits give low values 1.02 | S. cerevisiae deletion strains, locus YOR001W, strain rrp6, hits give low values 0.987 | S. cerevisiae deletion strains, locus YOR061W, strain CKA2, hits give low values 1.01 | S. cerevisiae deletion strains, locus YOR069W, strain VPS5, hits give low values 1.01 | S. cerevisiae deletion strains, locus YOR070C, strain gyp1, hits give low values 1.01 | S. cerevisiae deletion strains, locus YOR080W, strain dia2, hits give low values 1 | S. cerevisiae deletion strains, locus YOR083W, strain WHI5, hits give low values 1.01 | S. cerevisiae deletion strains, locus YOR106W, strain vam3, hits give low values 0.996 | S. cerevisiae deletion strains, locus YOR136W, strain idh2, hits give low values 1.02 | S. cerevisiae deletion strains, locus YOR144C, strain elg1, hits give low values 1.01 | S. cerevisiae deletion strains, locus YOR184W, strain ser1, hits give low values 1.02 | S. cerevisiae deletion strains, locus YOR231W, strain MKK1, hits give low values 0.98 | S. cerevisiae deletion strains, locus YOR265W, strain rbl2, hits give low values 1.01 | S. cerevisiae deletion strains, locus YOR270C, strain vph1, hits give low values 0.994 | S. cerevisiae deletion strains, locus YOR290C, strain snf2, hits give low values 0.989 | S. cerevisiae deletion strains, locus YOR316C, strain cot1, hits give low values 1.02 | S. cerevisiae deletion strains, locus YPL051W, strain arl3, hits give low values 1.02 | S. cerevisiae deletion strains, locus YPL078C, strain atp4, hits give low values 0.976 | S. cerevisiae deletion strains, locus YPL106C, strain sse1, hits give low values 1.01 | S. cerevisiae deletion strains, locus YPL240C, strain hsp82, hits give low values 0.987 | S. cerevisiae deletion strains, locus YPL241C, strain CIN2, hits give low values 1 | S. cerevisiae deletion strains, locus YPL256C, strain CLN2, hits give low values 0.957 | S. cerevisiae deletion strains, locus YPR119W, strain clb2, hits give low values 1.01 | S. cerevisiae deletion strains, locus YPR141C, strain kar3, hits give low values 1.01 | S. cerevisiae deletion strains, locus YPR163C, strain tif3, hits give low values 1.01 | S. cerevisiae deletion strains, locus YPR167C, strain met16, hits give low values 1.02 | S. cerevisiae deletion strains, strain wtn01, hits give low values 0.996 | S. cerevisiae strains, strain wild type, hits give low values 1.01

— PubChem BioAssay AID1159580 (chemical genetic matrix, 2015)
